Laboratory results published in PubChem BioAssay (Tox21).
Several values for one entry are separate records, joined by “and”; a condition that tells them apart may be missing. Equal values may be shown once. Records with an inconclusive call do not appear. More than one record can exist for a structure, and the calls need not agree. Activity calls are given as the source filed them. Unless noted, the call rests on the fitted dose curve; in most records, active means well fitted curve in the direction sought with a large enough effect in the repeat runs; inconclusive means weak or mixed curves; inactive means no such curve, though single readings can be large; an effect the other way counts as inactive or inconclusive.

Columns and labels:
[1] = qHTS assay to identify small molecule agonists of the NFkB signaling pathway - cell viability counter screen (AID 1159515; calls by dose curve; further: nearly all actives have a fitted effect of over 55% in size)
Outline: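 5 hr compound treatment of NFkB-bla ME-180 cells (2,000/well, seeded overnight beforehand), followed by reporter substrate for 1.5 hr. CellTiter-Glo added afterward; luminescence after 30 min RT.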

[2] = qHTS assay to identify small molecule agonists of the endoplasmic reticulum stress response signaling pathway (AID 1159516; active means well fitted activation curve with a large enough effect in the signal ratio in the repeat runs, not every such curve was filed as active; the % refers to the signal ratio)
Outline: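 Reporter HeLa cells (ESRE-beta-lactamase) underwent 5 hr compound incubation at 37 C and 5% CO2 in quantitative HTS format. Detection followed 2 hr of FRET substrate loading at room temperature.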

[3] = qHTS assay to identify small molecule agonists of the AP-1 signaling pathway - cell viability counter screen (AID 1159525; calls by dose curve; further: nearly all actives have a fitted effect of over 55% in size)
Outline: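 AP-1-bla ME-180 cells in Opti-MEM with 0.5% dialyzed FBS, compound exposure 5 h at 37 C in 15-point titration. Viability read in the same wells as ATP content by CellTiter-Glo luminescence, normalised to tetra-n-octylammonium bromide and DMSO controls.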

[4] = qHTS assay to identify small molecule agonists of the RXR signaling pathway - cell viability counter screen (AID 1159529); further: nearly all actives have a fitted effect of over 50% in size; further: potency means the concentration at half of the fitted maximal effect
Outline: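 Counter screen: CellTiter-Glo luminescence. Cells: RXR-alpha-UAS-bla HEK 293T. Medium: 2% charcoal-stripped FBS. Treatment: 16 h, 37 C. Reagent incubation: 30 min, RT.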

[5] = qHTS assay to identify small molecule antagonists of the retinoic acid receptor (RAR) signaling pathway (AID 1159552; further: nearly all actives have a fitted effect of over 50% in size; further: potency means the concentration at half of the fitted maximal effect)
Outline: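 Antagonism of retinol-induced RARE reporter activity was measured in C3RL4 cells. Exposure to compounds and 1 uM final retinol lasted 6 hr at 37 C, with luminescence as endpoint.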

[6] = qHTS assay to identify small molecule agonists of the retinoic acid receptor (RAR) signaling pathway (AID 1159553); conditions: C3RL4 RARE luciferase reporter, agonist, 6 h; activation: at 73.3 µM (top of the series) unless noted; further: potency means the concentration at half of the fitted maximal effect
Outline: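 Activation of retinol signaling was monitored via a RARE luciferase reporter in C3RL4 cells. After 6 hr compound treatment at 37 C, detection reagent was added for 30 min at room temperature before luminescence reading.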

[7] = qHTS assay to identify small molecule antagonists of the estrogen related receptor (ERR) signaling pathway from Tox21 library - cell viability counter screen (AID 1224834); further: nearly all actives have a fitted effect of over 30% in size; further: potency means the concentration at half of the fitted maximal effect
Outline: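 CellTiter-Fluor fluorescence measured; ERR cells; 17.5 h compound incubation at 37 C; 30 min reagent step.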

[8] = qHTS assay to identify small molecule antagonists of the vitamin D receptor (VDR) signaling pathway - cell viability counter screen (AID 743225); further: nearly all actives have a fitted effect of over 50% in size; further: potency means the concentration at half of the fitted maximal effect
Outline: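 Same-well multiplex: following 16 h treatment of HEK 293T cells carrying a UAS-driven beta-lactamase reporter with compound and agonist (3 nM final), and a 2 h FRET substrate step, CellTiter-Glo was added and luminescence read after 30 min.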

[9] = qHTS assay to identify small molecule agonists of the endoplasmic reticulum stress response signaling pathway - cell viability counter screen (AID 1159517; calls by dose curve;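 further: HeLa cells carrying an ER stress response element beta-lactamase reporter; nearly all actives have a fitted effect of over 50% in size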)
Outline: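 Counter-screen wells were identical to the reporter wells. Cells were plated at 1,500 per well and dosed for 5 hr, then read for luminescence 30 min after CellTiter-Glo addition.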

[10] = qHTS assay to identify small molecule antagonists of the retinoid-related orphan receptor gamma (ROR-gamma) signaling pathway - cell viability counter screen (AID 1159520); further: nearly all actives have a fitted effect of over 50% in size
Outline: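 Tet-on ROR gamma CHO cells were given compounds for 2 hr, then doxycycline hyclate at 1 uM final, and incubated 16 hr at 37 C. Viability was measured as ATP content by CellTiter-Glo luminescence.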

[11] = target: Nuclear receptor ROR-gamma (Homo sapiens) (UniProt P51449); assay: qHTS assay to identify small molecule antagonists of the retinoid-related orphan receptor gamma (ROR-gamma) signaling pathway (AID 1159521; further: nearly all actives have a fitted effect of over 50% in size; further: potency means the concentration at half of the fitted maximal effect)
Outline: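 Inducible-expression reporter assay: doxycycline (1 uM final) switched on RORγ in CHO cells bearing a ROR response element-luciferase construct, with test compounds present from 2 h beforehand. Decreased luminescence after 16 h defined antagonist activity.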

[12] = qHTS assay to identify small molecule agonists of the AP-1 signaling pathway (AID 1159526; calls by dose curve)
[13] = target: Retinoic acid receptor RXR-alpha (Homo sapiens) (UniProt P19793); assay: qHTS assay to identify small molecule agonists of the RXR signaling pathway (AID 1159527; calls by dose curve; further: nearly all actives have a fitted effect of over 35% in size; further: potency means the concentration at half of the fitted maximal effect)
Outline: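 Compounds in DMSO were added to RXR-alpha-UAS-bla HEK 293T cells kept in 2% charcoal-stripped serum, and incubated 16 hr at 37 C with 5% CO2. Reporter signal came from a 2 hr B/G FRET substrate step.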

[14] = qHTS assay to identify small molecule antagonists of the retinoid acid receptor (RAR) signaling pathway - cell viability counter screen (AID 1159551); further: nearly all actives have a fitted effect of over 35% in size; further: potency means the concentration at half of the fitted maximal effect
Outline: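 Seed C3RL4 cells; next day add compound, then retinol to 1 uM final; incubate 6 h at 37 C; add CellTiter-Glo; read luminescence after 30 min at RT.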

[15] = qHTS assay to identify small molecule antagonists of the estrogen related receptor (ERR) signaling pathway - cell viability counter screen (AID 1224818);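 further: viability measured after 17.5 h of compound exposure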
Outline: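 In the same ERR cell assay, compound-treated wells (17.5 h, 37 C) were multiplexed with a fluorogenic viability reagent, CellTiter-Fluor, read after 30 min to flag cytotoxic substances.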

[16] = qHTS assay to identify small molecule antagonists of the estrogen related receptor signaling pathway with the pleiotropic PPARgamma coactivator (PGC) cell viability counter screen (AID 1224822)
Outline: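 Compounds in DMSO, with positive and negative controls, were applied to PGC/ERR cells (2,000/well) and left 17.5 h at 37 C before CellTiter-Fluor detection.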

Measured: Potency

Sequence of Retinoic acid receptor RXR-alpha (Homo sapiens) (P19793 whole entry, looked up): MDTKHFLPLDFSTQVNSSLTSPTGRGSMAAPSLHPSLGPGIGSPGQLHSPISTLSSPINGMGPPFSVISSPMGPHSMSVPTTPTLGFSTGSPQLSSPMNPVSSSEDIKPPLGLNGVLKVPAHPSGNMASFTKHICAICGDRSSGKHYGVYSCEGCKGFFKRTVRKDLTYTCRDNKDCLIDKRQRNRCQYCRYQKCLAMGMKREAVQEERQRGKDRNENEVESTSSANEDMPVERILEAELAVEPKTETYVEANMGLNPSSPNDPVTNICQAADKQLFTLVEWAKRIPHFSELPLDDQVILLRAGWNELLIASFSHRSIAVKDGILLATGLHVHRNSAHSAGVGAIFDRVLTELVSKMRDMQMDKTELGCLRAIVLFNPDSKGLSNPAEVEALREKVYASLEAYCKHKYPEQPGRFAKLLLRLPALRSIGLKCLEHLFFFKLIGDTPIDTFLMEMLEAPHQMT

COc1ccc2cc1Oc1ccc(cc1)C[C@H]1c3c(cc4c(c3Oc3cc5c(cc3OC)CCN(C)[C@@H]5C2)OCO4)CCN1C
inactive: [1] | [2] | [3] | [6]
active: [4] 23.9 µM | [5] 4.22 µM | [7] 23.7 µM

Cc1cc(C(C)(C)C)c(O)c(C)c1Cn1c(=O)n(Cc2c(C)cc(C(C)(C)C)c(O)c2C)c(=O)n(Cc2c(C)cc(C(C)(C)C)c(O)c2C)c1=O
active: [8] 12.3 µM
not listed: [2] | [5] | [15] | [16]
inactive: all other assays above

O=S(=O)(O)c1ccc(N=Nc2c(O)ccc3ccccc23)cc1
inactive: [1] | [2] | [12] | [6]
active: [7] 27.3 µM

CC(C)OC(=O)C(O)(CC(=O)O)CC(=O)O
active: [13] 21.9 µM
not listed: [2] | [5] | [6] | [15] | [16]
inactive: all other assays above

COC1=C(OC)C(=O)C(CCCCCCCCCCO)=C(C)C1=O
active: [8] 23.9 µM | [11] 18.8 µM | [7] 23.7 µM
inactive: [1] | [2] | [4] | [14] | [5] | [6]

Cl[Si](Cl)(c1ccccc1)c1ccccc1
not listed: [2] | [5] | [6] | [8] | [15] | [16]
inactive: all other assays above

Cc1ccc(C(C)C)cc2c(C)ccc1-2
not listed: [2] | [5] | [15] | [16]
inactive: all other assays above

Oc1cc(Cl)cc(Cl)c1Cl
inactive: [8] | [1] | [2] | [3] | [13] | [4] | [14] | [6]

O=C(Nc1ccc2c(O)c(N=Nc3ccc(N=Nc4ccc(S(=O)(=O)O)cc4)cc3)c(S(=O)(=O)O)cc2c1)c1ccccc1
inactive: [8] | [1] | [2] | [3] | [13] | [4] | [6]
active: [14] 24.3 µM | [7] 24.3 µM

c1ccc(C(O[C@@H]2CCCN(CCc3ccc4c(c3)OCO4)C2)c2ccccc2)cc1
active: [11] 61.1 µM
inactive: [1] | [2] | [4] | [14]

Oc1ccccc1O
active: [11] 8.74 µM and 27.3 µM | [7] 43.8 µM
not listed: [2] | [14]
inactive: all other assays above

Fc1ccc(C(c2ccc(F)cc2)N2CCNCC2)cc1
active: [8] 16.9 µM
not listed: [2] | [4] | [5] | [6] | [15] | [16]
inactive: all other assays above

OC1CCC(C2CCCCC2)CC1 (centres undefined)
not listed: [2] | [4] | [15] | [16]
inactive: all other assays above

COC(=O)C1=C(C)NC(C)=C(C(=O)OCCN2CCN(C(c3ccccc3)c3ccccc3)CC2)C1c1cccc([N+](=O)[O-])c1 (centres undefined)
inactive: [8] | [1] | [2] | [3] | [4] | [14]
active: [7] 11.9 µM

CC1(C)[C@@H](O)CC[C@]2(C)[C@H]3C(=O)C=C4[C@@H]5C[C@@](C)(C(=O)O)CC[C@]5(C)CC[C@@]4(C)[C@]3(C)CC[C@@H]12
inactive: [8] | [1] | [2] | [11] | [13] | [4] | [14]

Oc1c(I)cc(Cl)c2cccnc12
76.8 µM (active) and inactive: [6]
active: [11] 54.4 µM | [4] 1.09 µM | [7] 24.3 µM and 26.6 µM
inactive: [8] | [1] | [2] | [14] | [5]

C1CCC(SSC2CCCCC2)CC1
not listed: [2] | [15] | [16]
inactive: all other assays above

CCOc1ccc2ccccc2c1C(=O)N[C@@H]1C(=O)N2[C@@H]1SC(C)(C)[C@@H]2C(=O)O
not listed: [2] | [5] | [15] | [16]
inactive: all other assays above

CC(C)(C)c1csc(-c2cc3cc(OCc4ccccc4CC(=O)O)ccc3o2)n1
inactive: [1] | [2] | [5] | [6]

C=C(C)c1cccc(C(=C)C)c1
not listed: [2] | [15] | [16]
inactive: all other assays above
